Source: PubChem BioAssay (NCATS)
Records with an inconclusive call do not appear. Calls of active or inactive are those of the source. Calls come from the whole dose curve; as a rule, active = well fitted activation curve with a large enough effect; inconclusive = small, poorly fitted or top-dose-only effect; inactive = no such curve, though single readings can be large or run the other way.

Biological target: Cellular tumor antigen p53 (Homo sapiens) (UniProt P04637)
Experiment: Primary qHTS for small molecule compounds that upregulate eGFP-tagged delta133p53alpha (in N-terminal) cells. (AID 2060322); note: nearly all actives have a fitted effect of over 75% in size;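 for activation: cells pre-induced with doxycycline then dosed without doxycycline; series mostly up to about 56 µM; 0% = DMSO vehicle and 100% = reference activator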
Conditions: NCI-H358 eGFP-delta133p53alpha fluorescence, 24 h; activation: stronger effect = higher value
Outline: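 NCI-H358 cells pre-induced 24 h with 10 ng/ml doxycycline for eGFP-delta133p53alpha, plated dox-free and exposed 24 h at 37C to titrated compounds. Fixed, Hoechst-stained; gated GFP peak intensity by laser scanning cytometry, normalized to DMSO (0%) and 57.5 uM 5-azacytidine (100%).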
Potency is the fitted concentration of half-maximal effect.

Chain of Cellular tumor antigen p53 (Homo sapiens) (P04637 whole entry, looked up): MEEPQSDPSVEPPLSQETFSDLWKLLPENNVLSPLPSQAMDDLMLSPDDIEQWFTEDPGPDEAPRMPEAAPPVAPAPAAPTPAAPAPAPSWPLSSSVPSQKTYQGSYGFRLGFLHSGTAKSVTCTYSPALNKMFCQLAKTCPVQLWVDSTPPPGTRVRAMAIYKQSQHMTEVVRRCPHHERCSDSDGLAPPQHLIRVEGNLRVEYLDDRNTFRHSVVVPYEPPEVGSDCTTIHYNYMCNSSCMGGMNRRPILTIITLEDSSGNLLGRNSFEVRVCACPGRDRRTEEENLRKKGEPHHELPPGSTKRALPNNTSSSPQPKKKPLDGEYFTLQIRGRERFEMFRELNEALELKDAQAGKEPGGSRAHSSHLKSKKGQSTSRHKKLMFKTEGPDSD

| Structure (SMILES) | activation | Potency |
| --- | --- | --- |
| CC[C@H]1C=CC=CC[C@@H](C)[C@H](O)[C@@](C)(O)C(=O)[C@@H](C)[C@H](O)[C@@H](C)C(=O)[C@@H](C)[C@H](O)[C@@H](C)C=CC(=O)O[C@@H]2[C@@H](C)[C@H](CC1)O[C@]1(CC[C@H](C)[C@H](C[C@@H](C)O)O1)[C@H]2C | 11.3% (inactive) |  |
| CC(CC(C(N)=O)(c1ccccc1)c1ccccc1)N(C)C (stereo not drawn) | -9.6% (inactive) |  |
| CCc1ccc(C2CCNCC2)cc1 | 20.9% (inactive) |  |
| CC1(C)CC/C(=C/c2ccc(Cl)cc2)C1(O)Cn1cncn1 (stereo not drawn) | 2.51% (inactive) |  |
| CC(=O)O[C@@]12CO[C@H]1C[C@H](O)[C@@]1(C)C(=O)[C@H](O)C3=C(C)[C@@H](O)C[C@@](O)([C@@H](OC(=O)c4ccccc4)[C@@H]21)C3(C)C |  | 30.6 µM (active) |
| CCC(COC(=O)c1cc(OC)c(OC)c(OC)c1)(c1ccccc1)N(C)C (stereo not drawn) | -7.34% (inactive) |  |
| COc1ccc2c3c1O[C@H]1[C@H](O)CC[C@H]4[C@@H](C2)N(C)CC[C@@]341 | 16.4% (inactive) |  |
| CCCN1CCO[C@@H]2c3cc(O)ccc3OC[C@@H]21 | 15.2% (inactive) |  |
| O=c1oc2ccccc2c(O)c1Cc1c(O)c2ccccc2oc1=O |  | 17.4 µM (active) |
| C[C@@H]1CN(C2CCC(C#N)(c3ccc(F)cc3)CC2)CC[C@]1(C(=O)O)c1ccccc1 (stereo partly drawn) | 10.7% (inactive) |  |
| Oc1ccccc1-c1ccccc1 | 10% (inactive) |  |
| Cc1ncc2n1-c1ccc(Cl)cc1C(c1ccccc1F)=NC2 | -27.7% (inactive) |  |
| COC[C@H]1OC(=O)c2coc3c2[C@@]1(C)C1=C(C3=O)[C@@H]2CC[C@H](O)[C@@]2(C)C[C@@H]1OC(C)=O | 13.2% (inactive) |  |
